Assay in all cases: NCI-60 one-dose screen, 48 h (100 = growth as untreated, 0 = no growth, -100 = all killed)
In one assay the test system is HT29 colon. The following applies: 10 µM unless noted.
For another assay, the system named is SNB-75 CNS. As to conditions: 10 µM unless noted.
For a further assay, the system named is SNB-19 CNS. As to conditions: 10 µM unless noted.
The subject of the next assay is U251 CNS. The following applies: 10 µM unless noted.
In a further assay the test system is PC-3 prostate. The following applies: 10 µM unless noted.
The subject of the next assay is SK-MEL-5 melanoma. As to conditions: 10 µM unless noted.
The test system of a further assay is UACC-62 melanoma. As to conditions: 10 µM unless noted.
For another assay, the system named is LOX IMVI melanoma. As to conditions: 10 µM unless noted.
For the next assay, the system named is SK-MEL-28 melanoma. The following applies: 10 µM.
For another assay, the system named is SN12C renal. The following applies: 10 µM unless noted.
The next assay concerns UO-31 renal. The following applies: 10 µM unless noted.
Another assay relates to TK-10 renal. The following applies: 10 µM unless noted.
Another assay concerns ACHN renal. As to conditions: 10 µM unless noted.
A further assay relates to CAKI-1 renal. The following applies: 10 µM unless noted.
For the next assay, the system named is A498 renal. The following applies: 10 µM unless noted.
The next assay relates to CCRF-CEM leukemia. As to conditions: 10 µM unless noted.
The subject of the next assay is MOLT-4 leukemia. As to conditions: 10 µM unless noted.
A further assay concerns SR leukemia. The following applies: 10 µM unless noted.
The subject of a further assay is SK-MEL-2 melanoma. The following applies: 10 µM unless noted.
The subject of another assay is EKVX NSCLC. As to conditions: 10 µM unless noted.

Structures are written as SMILES. About 83,000 compounds went through this panel and 20% of them were active in at least one assay; those are over-represented in the sample as a whole.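 For each line, cells grew in 96-well plates with the test compound present at a single concentration for 48 hours.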 A number with no mark means an inactive call. Calls of active or inactive are those of the source. How the source made its calls: active means growth percent below 10; inactive means the rest.

In the case of `c1ccc(CNc2nc(Nc3ccccc3)nc3ccccc23)cc1`, the growth in the assay with HT29 colon is 54.5%; in the assay with SNB-75 CNS it was -6.23% (active); with SNB-19 CNS, 47.3%; in the assay on U251 CNS it was 29.6%; with PC-3 prostate, 19.5%; in the assay with SK-MEL-5 melanoma, 54.8%. Also, the growth in the assay on UACC-62 melanoma is 27.1%; with LOX IMVI melanoma it was 59.6%; with SK-MEL-28 melanoma, -35.1% (active); in the assay on SN12C renal, 71.3%; in the assay with UO-31 renal, 80.7%; in the assay on TK-10 renal, 19.3%. Besides, the growth was 33.7% with ACHN renal; 40.4% in the assay on CAKI-1 renal; 37.4% with A498 renal; 69.5% in the assay on CCRF-CEM leukemia; 80.3% with MOLT-4 leukemia; 20% with SR leukemia.
On to `O=C(Nc1ccc(F)c(Cl)c1)Nc1ccc(Cl)c(Cl)c1`, for which the growth with HT29 colon was 51.8%; with SNB-75 CNS it was 79.7%; in the assay on SNB-19 CNS, 92.8%; with U251 CNS, 63.4%; in the assay on PC-3 prostate, 77%; in the assay with SK-MEL-5 melanoma it was 59.6%. Further, the growth with UACC-62 melanoma was 58.9%; with SK-MEL-28 melanoma, 70.1%; in the assay with SK-MEL-2 melanoma, 79.7%; with SN12C renal, 75.8%; with UO-31 renal, 79.2%; in the assay with TK-10 renal, 101%. In addition, the growth in the assay on ACHN renal is 96%; in the assay on CAKI-1 renal, 76.1%; in the assay on A498 renal, 69.6%; in the assay with CCRF-CEM leukemia, 64.8%; in the assay on MOLT-4 leukemia it was 43.9%; in the assay with SR leukemia, 10.2%.
For the compound `CC(=Nc1ccccc1)C1=C(O)C(Cc2ccc(F)cc2)NC1=O` (centres undefined), the growth was 2.78% (active) in the assay with HT29 colon; 17.9% in the assay with SNB-75 CNS; 42.4% with SNB-19 CNS; 28.2% in the assay on U251 CNS; 18.3% in the assay with PC-3 prostate; 25.1% in the assay on SK-MEL-5 melanoma. The growth in the assay with UACC-62 melanoma is 23.5%; in the assay on LOX IMVI melanoma, 36.2%; in the assay with SK-MEL-28 melanoma, 45.3%; in the assay on SN12C renal, 49.1%; with UO-31 renal it was 44.3%; with TK-10 renal it was 41.9%. In addition, the growth is 50.9% with ACHN renal; 33.6% with CAKI-1 renal; 19.3% with A498 renal; 10.7% in the assay with CCRF-CEM leukemia; 14.5% with MOLT-4 leukemia; 6.59% (active) in the assay on SR leukemia.
`COc1ccc(C2NCCc3c2[nH]c2ccccc32)cc1CN1CCN(c2ccc(F)cc2)CC1` (centres undefined): the growth in the assay on HT29 colon is -3.33% (active); with SNB-75 CNS, 24.4%; in the assay with SNB-19 CNS it was 77.9%; in the assay on U251 CNS it was 26%; with PC-3 prostate it was 44.8%; with SK-MEL-5 melanoma it was -40.7% (active). Moreover, the growth in the assay with UACC-62 melanoma is 12.5%; in the assay on LOX IMVI melanoma it was 2.51% (active); in the assay on SK-MEL-28 melanoma, 67.9%; in the assay with SN12C renal, 55.6%; in the assay with UO-31 renal, 2.15% (active); with TK-10 renal, 56.6%. Moreover, the growth in the assay on ACHN renal is 64.7%; in the assay with A498 renal, 89.8%; with CCRF-CEM leukemia it was 16.3%; in the assay on MOLT-4 leukemia, 23.6%; with SR leukemia, 19.9%.
As to `O=C(Nc1ccc(Cl)cc1)N1CCN(c2ccc3nncn3n2)CC1`, the growth in the assay on HT29 colon was -28.6% (active); in the assay on SNB-75 CNS, -68.9% (active); in the assay on SNB-19 CNS it was 80.3%; in the assay on U251 CNS it was -74.7% (active); in the assay with PC-3 prostate, 16.4%; in the assay on SK-MEL-5 melanoma, -98.4% (active). Further, the growth in the assay on UACC-62 melanoma is -88.3% (active); with SK-MEL-28 melanoma, -95.5% (active); in the assay on SN12C renal, 54.3%; in the assay on UO-31 renal, 36.1%; in the assay on TK-10 renal, 42.3%; with ACHN renal it was 8.04% (active). Moreover, the growth with CAKI-1 renal is 29.3%; with A498 renal, 21.5%; in the assay on CCRF-CEM leukemia, -9.45% (active); with MOLT-4 leukemia, -41.5% (active); in the assay on SR leukemia, -40.5% (active).
For `COC(=O)c1cc2c(n1Cc1ccccc1)-c1oncc1CCC2`, the growth in the assay on HT29 colon was 30.9%; in the assay on SNB-75 CNS, 67.2%; with SNB-19 CNS, 81.8%; with U251 CNS, 68.6%; in the assay on PC-3 prostate, 77.4%; in the assay with SK-MEL-5 melanoma, 58.6%. The growth in the assay with UACC-62 melanoma was 49.7%; in the assay with LOX IMVI melanoma, 67.8%; in the assay on SK-MEL-28 melanoma it was 62.5%; in the assay on SN12C renal, 73.2%; with UO-31 renal it was 79.9%; in the assay with TK-10 renal, 102%. Besides, the growth in the assay on ACHN renal is 79.8%; in the assay with CAKI-1 renal, 78.7%; with A498 renal, 53.8%; in the assay on CCRF-CEM leukemia, 61.7%; in the assay on MOLT-4 leukemia, 61.7%; in the assay on SR leukemia, 12.2%.
Take `O=C(Nc1ccccc1O)c1ccc(-c2ccc(Cl)cc2Cl)o1`: the growth is 53.9% in the assay on HT29 colon; 78.1% in the assay on SNB-75 CNS; 89.2% with SNB-19 CNS; 81.1% in the assay with U251 CNS; 71.7% with PC-3 prostate; 85.9% in the assay with SK-MEL-5 melanoma. For the same compound, the growth with UACC-62 melanoma is 105%; in the assay with SK-MEL-28 melanoma, 98.6%; in the assay with SK-MEL-2 melanoma, 96.3%; with SN12C renal, 89.8%; in the assay with UO-31 renal it was 74%; with TK-10 renal, 102%. The growth is 102% with ACHN renal; 78.7% in the assay on CAKI-1 renal; 86.4% in the assay with A498 renal; 75.1% with CCRF-CEM leukemia; 65.6% in the assay with MOLT-4 leukemia; 48.7% in the assay with SR leukemia.
Consider `CCOc1c(Br)cc(C2C(C(=O)OC)=CN(C)C=C2C(=O)OC)cc1OC`, for which the growth in the assay with HT29 colon is 6.47% (active); with SNB-75 CNS, 47.3%; in the assay on SNB-19 CNS, 89%; in the assay with U251 CNS, 51%; with PC-3 prostate, 60.7%; with SK-MEL-5 melanoma, 19.6%. Further, the growth in the assay with UACC-62 melanoma is 71.3%; in the assay with LOX IMVI melanoma, 54.9%; in the assay with SK-MEL-2 melanoma, 65.7%; with SN12C renal it was 78%; with UO-31 renal, 38.2%; in the assay with TK-10 renal, 69.3%. The growth in the assay on ACHN renal was 64.4%; in the assay on CAKI-1 renal it was 75.8%; in the assay with A498 renal, 99%; in the assay with CCRF-CEM leukemia, 72.7%; in the assay with MOLT-4 leukemia, 59.6%; in the assay on SR leukemia, 8.75% (active).
For the compound `Cc1ccc2nc(NC(=O)CSC(=S)N3CCN(c4ccccc4)CC3)sc2c1`, the growth is 96.6% with HT29 colon; 97.1% in the assay on SNB-75 CNS; 96.9% in the assay with SNB-19 CNS; 86.3% with U251 CNS; 95.5% in the assay on PC-3 prostate; 95.4% in the assay on SK-MEL-5 melanoma. Besides, the growth is -65% (active) in the assay on LOX IMVI melanoma; 107% in the assay with SK-MEL-28 melanoma; 96.1% in the assay with SK-MEL-2 melanoma; 109% with EKVX NSCLC; 99% with SN12C renal; 88.2% in the assay with UO-31 renal. Also, the growth in the assay with TK-10 renal is 108%; in the assay with ACHN renal, 100%; in the assay on A498 renal, 108%; with MOLT-4 leukemia it was 111%; with SR leukemia, 98.7%.

(Values after PubChem BioAssay (NCI).)
